Source: PubChem (National Center for Advancing Translational Sciences (NCATS))
Sampled rows, rich in hits. Any-hit rate of the full collection: about 2.4%.
D2 ag-1: D2 dopamine receptor (human) agonism; P14416; HEK293 T-REx D2 cells, calcium flux agonist mode; activation, % at 2 µM; 340,000 compounds, 0.53% hits; AID 485358;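 active means activation over 3 SD above normal in the single-dose calcium agonist read, cut at about 30% in these data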; further: 0% is about no effect
Target sequence (P14416 whole entry, looked up): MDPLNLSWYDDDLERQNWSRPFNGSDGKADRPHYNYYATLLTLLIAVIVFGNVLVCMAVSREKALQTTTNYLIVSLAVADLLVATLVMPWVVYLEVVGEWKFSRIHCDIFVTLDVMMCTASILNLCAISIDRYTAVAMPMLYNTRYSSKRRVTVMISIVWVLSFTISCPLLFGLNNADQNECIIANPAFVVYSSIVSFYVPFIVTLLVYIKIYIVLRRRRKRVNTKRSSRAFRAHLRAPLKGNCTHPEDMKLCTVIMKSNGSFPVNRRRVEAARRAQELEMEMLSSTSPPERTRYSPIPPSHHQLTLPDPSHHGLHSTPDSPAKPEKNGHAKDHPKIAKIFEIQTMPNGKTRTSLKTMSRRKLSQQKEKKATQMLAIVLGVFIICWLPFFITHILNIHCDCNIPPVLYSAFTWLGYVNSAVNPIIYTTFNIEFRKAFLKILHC
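In this primary screen, compounds producing a positive calcium signal within 180 s of addition to tetracycline-induced, force-coupled HEK293 Trex D2 cells are flagged; cells are dye-loaded with a no-wash calcium kit beforehand.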
D2 ag-2: activates the human D2 dopamine receptor; 360,000 compounds, 0.084% hits; DiscoveRx PathHunter D2 beta-arrestin, luminescence, 90 min; 100% = 57 uM dopamine signal; activation, % (no concentration beside the values); in the data active means activation above about 40%; inconclusive means between about 15% and that limit
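DiscoveRx PathHunter D2 beta-arrestin cells (2,100/well) attached overnight, then compound-stimulated 90 min at 37 C in HBSS/10 mM HEPES/0.1% Tween-20 buffer; beta-galactosidase complementation read by luminescence after 1 h at ambient temperature. Dopamine 57 uM final (EC100) as control.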
D2 PAM-1: positive allosteric modulators of human D2 dopamine receptor. P14416. DiscoveRx D2 beta-arrestin cells, luminescence, 90 min; 100% = 57 uM dopamine signal. potentiation, % (concentration not given with the values). 360,000 compounds, 0.23% hits; in the data active means potentiation above about 50%; inconclusive means mostly about 30% to 49%
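D2 cells co-treated with compound plus 50 nM dopamine (EC20) for 90 min at 37 deg C to detect potentiation. Beta-arrestin recruitment was read as enzyme-fragment luminescence after 1 h at ambient temperature. Full response was set by 57 uM dopamine.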
D2 antagonist: antagonizes the human D2 dopamine receptor; P14416; HEK293 TREx D2 cells, calcium flux, dopamine EC80; inhibition, % at 10 µM; 340,000 compounds, 2% hits; AID 485344; in the data active means inhibition above about 30%; inactive means below that, where a call was filed; further: 0% is about no effect
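Overnight-induced (tetracycline, 30 C) HEK293 T-REx cells carrying force-coupled D2 receive a no-wash calcium dye, then compound, then EC80 dopamine at 180 s; signals are read kinetically throughout.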
D2 PAM-2: D2 dopamine receptor (human) potentiation; P14416; HEK293 T-REx D2, calcium flux, EC20 dopamine potentiation; potentiation, % at 10 µM; 340,000 compounds, 0.34% hits; AID 485347;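 active means potentiation over 3 SD above the plate norm, cut at about 30% in these data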; further: 0% is about no effect
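Tetracycline-induced Hek293 Trex D2 cells, force-coupled to calcium, loaded with no-wash calcium dye. Compound added with 180 s kinetic read for agonism, then EC20 dopamine and a further 180 s read for potentiation.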
Numbers without * were called inactive; ? = inconclusive; . = not tested or not shown.

SMILES | D2 ag-1 | D2 ag-2 | D2 PAM-1 | D2 antagonist | D2 PAM-2
O=C(NCc1ccccc1)c1ccc(-c2ccccc2F)o1 | -2 | -3 | -17 | 24 | 32*
O=[N+]([O-])c1ccc(Sc2nnnn2-c2ccccc2)c(Cl)c1 | -1 | 13 | 30 | 36* | -6
Clc1ccc(OCCOCCN2CCCCC2)c(Br)c1 | 1 | 1 | 6 | 77* | -25
CC(=O)Nc1ccc(S(=O)(=O)Nc2c(C)n(C)n(-c3ccccc3)c2=O)cc1 | -1 | -2 | -9 | 0 | 2
CN(Cc1ccco1)C(=O)c1ccc2c(c1)N(Cc1ccccc1F)C(=O)c1ccccc1S2 | -1 | . | . | . | 5
O=C(CCc1ccc(Oc2cc([N+](=O)[O-])cc([N+](=O)[O-])c2)cc1)NC1CCCC1 | 0 | ? | 3 | 5 | -4
Cc1cc(OCC(=O)Nc2ccncc2)ccc1Cl | 1 | 10 | -5 | 1 | -9
CC(=O)N1CCc2c(sc3c2c(=O)n(CCc2ccccc2)c(=O)n3Cc2cccc(C)c2)C1 | . | . | . | . | -1
Cc1cc(N2CCN(Cc3ccccc3)CC2)n2nc(C)c(-c3ccccc3)c2n1 | -1 | -3 | -8 | 18 | -12
O=C(c1ccccc1)N1CCCCCC1 | 0 | -2 | -14 | -5 | -5
CCOc1ccc(/C=C/c2nc(C#N)c(NC(C)CC)o2)cc1 (configuration not stated) | -1 | . | . | . | .
CCC(=O)N1CCc2cc(Br)cc(S(=O)(=O)NCCc3ccccc3Cl)c21 | 0 | . | . | . | -12
CCOc1ccccc1-n1c(SCC(=O)N2CCCC2)nnc1-c1ccc(O)cc1 | -1 | 0 | -3 | 2 | 31*
Cc1ccc(OCCNC(=O)CCNS(=O)(=O)c2ccc(C)cc2)cc1 | 0 | -6 | -19 | 30* | 6
COc1ccc(-n2nnnc2SCC(=O)c2cccc(OC)c2)cc1 | 1 | -1 | 0 | 14 | -5
CCC(C(=O)NCc1ccc2c(c1)CCN2C(=O)c1ccc(F)cc1)c1ccccc1 (configuration not stated) | 1 | . | . | . | 4
Cc1ccc(C)c(-c2nnc(NC(=O)c3ccco3)o2)c1 | 1 | -4 | -9 | 41* | -6
CC(Sc1nnc(-c2cccnc2)n1N)C(=O)N1CCOCC1 (configuration not stated) | 0 | 0 | -8 | 8 | -9
COc1ccc(OC)c(S(=O)(=O)N2CCN(CC(O)COc3ccccc3)CC2)c1 (configuration not stated) | 1 | -2 | -10 | 48* | -19
Nc1cc(=O)[nH]c(SCC(=O)Nc2cc(Cl)cc(Cl)c2)n1 | -1 | -2 | -37 | 30* | -17
Cc1nnc(SCc2cc(=O)oc3cc(O)ccc23)n1Cc1ccccc1 | 0 | 0 | -5 | 30* | 5
CC(c1ccccc1)n1cc(C(=O)NCCN2CCOCC2)nn1 (configuration not stated) | 1 | -4 | -2 | -2 | -7
CCN(CC)C(=O)C1CCCc2c1[nH]c1ccc(Cl)cc21 (configuration not stated) | -1 | -3 | 0 | -6 | -5
Cc1cc(-n2c(C)cc(C(=O)COc3ccccc3[N+](=O)[O-])c2C)no1 | . | 0 | -13 | . | .
COc1ccc(C2CN=NC23CCCc2ccccc2C3=O)cc1 (configuration not stated) | -1 | 4 | 64* | -18 | -5
SMILES | D2 ag-1 | D2 ag-2 | D2 PAM-1 | D2 antagonist | D2 PAM-2
CC(=O)Oc1ccc(N2C(=O)C3C4C=CC(CC4)C3C2=O)cc1[N+](=O)[O-] (configuration not stated) | -1 | -4 | -7 | 62* | 15
CCOc1ccc(C(=O)Nc2cc(-c3cn4cccnc4n3)ccc2C)cc1OCC | 1 | . | . | . | 10
COC(=O)c1ccn(CSc2cc(Cl)ccc2Cl)n1 | 1 | 3 | -2 | 42* | -1
COc1cc(OC)c2c(C)c(CC(=O)NCc3ccccc3OC)c(=O)oc2c1 | -1 | . | . | . | 0
Cn1c(N)c(C(=O)Nc2ccccc2)c(=O)[nH]c1=O | . | 1 | -6 | . | .
COc1ccc(-c2noc(CN(C)S(=O)(=O)c3c(C)cc(C)cc3C)n2)cc1OC | 3 | . | . | . | 4
O=C1c2ccccc2-c2nc3ccccc3n21 | 0 | -2 | -1 | 16 | 35*
COc1ccc(Cn2c(=O)[nH]c3cc(C(=O)NC4CCN(Cc5ccccc5)CC4)ccc32)cc1 | 0 | 2 | -24 | 75* | -24
Cc1nn(-c2ccccc2)c(Cl)c1/C=N/NC(=O)CNC(=O)c1ccccc1Cl | 0 | -6 | -13 | 46* | -12
CCc1ccc(N2CC(C(=O)OCc3csc(CC(=O)Nc4ccccc4C)n3)CC2=O)cc1 (configuration not stated) | 1 | -4 | -3 | -5 | 56*
COCCn1c(=S)[nH]c2cc(C(=O)NC(C)C)ccc2c1=O | 0 | -2 | 13 | 2 | 20
Cn1ncc2c(O/N=C(\N)c3ccc(C(C)(C)C)cc3)ncnc21 | 0 | 86* | 85* | -1 | 13
C=CCn1c(=S)[nH]c2scc(-c3ccc(C)o3)c2c1=O | 2 | -3 | -3 | 32* | 11
COc1cccc(-n2ccnc2SCC(=O)Nc2ccccc2)c1 | 0 | -4 | -32 | 50* | -23
CC1=C(C(=O)Nc2cccc(C(F)(F)F)c2)C2(CCN(C(C)C)CC2)OC1=O | 0 | . | . | . | -6
COc1cc2oc3cc(C#Cc4ccc(N)cc4)ccc3c(=O)c2cc1OC | . | -1 | -3 | . | .
COCCn1c(=O)[nH]c2cc(C(=O)NCCN3CCN(c4ccccc4)CC3)ccc2c1=O | 83* | ? | 0 | 144* | -28
Cc1oc(-c2ccc(Cl)cc2)nc1Cn1c(=O)cc(C)c2c(C)nn(-c3ccccc3)c21 | 0 | . | . | . | 2
O=C(C1CCC(CNS(=O)(=O)c2cccc3cccnc23)CC1)N1CCCC1 (configuration not stated) | -2 | 1 | -3 | 11 | -4
COc1ccc(N2CCN(C(=O)COC(=O)c3cccc(S(=O)(=O)Nc4cccc(C)c4)c3)CC2)cc1 | 0 | 6 | 9 | 40* | 0
Cc1ccccc1NC(=O)c1ccc(Cn2cc([N+](=O)[O-])cn2)o1 | 0 | -6 | 0 | 32* | -2
CCn1cc(C(=O)OCC(=O)Nc2cc(OC)cc(OC)c2)c(=O)c2ccc(C)nc21 | 0 | . | . | . | -2
Cc1ccccc1OC(=O)CSc1nnc(-c2ccc(F)cc2)o1 | 0 | . | . | . | -7
Cc1ccc(S(=O)(=O)n2cc(-c3ccccc3)c(N)n2)cc1 | -1 | -2 | -8 | 4 | -3
COc1ccc(-n2nc3c(N4CCCC(C(=O)NCc5ccc(C)cc5)C4)nnc(C)c3c2C)cc1 (configuration not stated) | 1 | . | . | . | 15
CCc1ccccc1Nc1nn2c(=O)c3ccc(C(=O)NCCCOC(C)C)cc3nc2s1 | 0 | . | . | . | 12
CC(=O)Nc1ccc(OC(=O)c2ccc(Br)c([N+](=O)[O-])c2)cc1 | 0 | -2 | -8 | 30* | 0
COc1ccc(OCCN2CCN(C(=O)c3ccc(OC(F)F)c(OC)c3)CC2)cc1 | 11 | 3 | 1 | -4 | 11
C/C=C/C=C\C(=O)Nc1cccc(C2=NOC3(C2)C[C@H](C(N)=O)N(C(=O)CC#N)C3)c1 (some centres not stated) | 0 | -6 | -4 | 33* | -3
